According to PubChem BioAssay (NCI):
This is part of a sample that, as a whole, favours compounds with a hit. Of some 79,000 tested, about 15% had one in any assay. Active and inactive are the calls of the source. Rule as the data show it: active = growth inhibition above about 70%; inactive = the rest.

How the values were obtained:
[1] = NCI Yeast Anticancer Drug Screen. Data for the mec2-1 strain (AID 157); details: S. cerevisiae mec2-1 strain, stronger effect = higher value
In short: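 Yeast mec2-1 mutant treated with compound. Readout: growth inhibition vs vehicle controls.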

[2] = NCI Yeast Anticancer Drug Screen. Data for the rad14 strain (AID 159);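 also: 0% = growth of vehicle-treated control cultures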; details: S. cerevisiae rad14 strain growth inhibition, stronger effect = higher value
In short: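 Yeast cells carrying a defined DNA-repair defect were exposed to compounds, and growth inhibition was calculated relative to vehicle-treated control cultures.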

[3] = NCI Yeast Anticancer Drug Screen. Data for the sgs1 mgt1 strain (AID 161);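 also: 0% = growth of cultures given vehicle only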; details: S. cerevisiae sgs1 mgt1 strain, stronger effect = higher value
In short: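 Test agents were incubated with a DNA-repair-mutant yeast strain. Growth was then read and compared against vehicle-treated controls.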

[4] = NCI Yeast Anticancer Drug Screen. Data for the CLN2oe strain (AID 163);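 also: 0% = growth of vehicle-only control cultures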; details: S. cerevisiae CLN2oe strain, stronger effect = higher value
In short: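 Read-out: yeast growth inhibition, expressed relative to vehicle-only controls. The strain bears an engineered cell-cycle alteration.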

[5] = NCI Yeast Anticancer Drug Screen. Data for the cln2 rad14 strain (AID 165);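 also: 0% = growth equal to vehicle treated cultures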; details: S. cerevisiae cln2 rad14 strain, stronger effect = higher value
In short: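 cln2 rad14 yeast strain; compound exposure; growth inhibition read vs vehicle controls.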

[6] = NCI Yeast Anticancer Drug Screen. Data for the bub3 strain (AID 167); details: S. cerevisiae bub3 mutant strain, stronger effect = higher value
In short: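 Compounds were applied to a genetically altered yeast strain carrying a cell-cycle control defect. Growth inhibition was scored against vehicle-treated controls.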

[7] = NCI Yeast Anticancer Drug Screen. Data for the wt2 strain (AID 169);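 also: 0% = growth of vehicle-treated yeast cultures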; details: S. cerevisiae wt2 strain growth inhibition, stronger effect = higher value
In short: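 Read-out: growth inhibition versus vehicle-treated control cultures after compound exposure of the yeast strain.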

[8] = NCI Yeast Anticancer Drug Screen. Data for the mlh1 strain (AID 171);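 also: 0% = growth of vehicle-treated control cultures of the same strain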; details: S. cerevisiae mlh1 strain growth inhibition, stronger effect = higher value
In short: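 Read-out: growth inhibition versus vehicle controls. Strain: engineered yeast with a defined DNA repair or cell cycle defect, compound-treated.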

[9] = NCI Yeast Anticancer Drug Screen. Data for the sgs1 strain (AID 173);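 also: 0% = growth of vehicle-only control cultures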; details: S. cerevisiae sgs1 mutant, stronger effect = higher value
In short: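 Read-out: yeast growth inhibition relative to vehicle controls, following compound exposure of a strain with a defined DNA repair/cell cycle alteration.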

[10] = NCI Yeast Anticancer Drug Screen. Data for the mlh1 rad18 strain (AID 175); details: S. cerevisiae mlh1 rad18 strain growth inhibition, stronger effect = higher value
In short: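 Yeast w/ defined DNA-repair lesions; compound exposure; growth vs vehicle controls → % inhibition.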

[11] = NCI Yeast Anticancer Drug Screen. Data for the rad18 strain (AID 177); details: S. cerevisiae rad18 mutant growth inhibition, stronger effect = higher value
In short: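 Readout: growth inhibition vs vehicle controls. Cells: genetically altered yeast strain, DNA repair defect.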

[12] = NCI Yeast Anticancer Drug Screen. Data for the rad52 strain (AID 147);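 also: 0% = growth of vehicle-treated control cultures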; details: S. cerevisiae rad52 mutant growth inhibition, stronger effect = higher value
In short: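 Read-out: growth inhibition versus vehicle-treated controls. Cells were a DNA repair-deficient yeast strain treated with compounds.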

[13] = NCI Yeast Anticancer Drug Screen. Data for the rad50EPP+ strain (AID 151);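 also: 0% = growth of vehicle-treated control cultures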; details: S. cerevisiae rad50 mutant strain, stronger effect = higher value
In short: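 Growth inhibition read against vehicle controls in rad50EPP+ yeast, a strain altered in DNA damage repair, after compound exposure.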

[14] = NCI Yeast Anticancer Drug Screen. Data for the mgt1 strain (AID 153); details: S. cerevisiae mgt1 mutant growth inhibition, stronger effect = higher value
In short: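 mgt1 yeast grown with test compound; read-out is growth inhibition versus vehicle-treated cultures.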

[15] = NCI Yeast Anticancer Drug Screen. Data for the rad50 strain (AID 155);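 also: 0% = growth of vehicle-only cultures of the same strain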; details: S. cerevisiae rad50 strain growth inhibition, stronger effect = higher value
In short: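 Yeast carrying a defined DNA repair defect were exposed to test compounds, and growth was compared with vehicle-treated controls to give percent inhibition.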

[16] = NCI Yeast Anticancer Drug Screen. Data for the wt1 strain (AID 149);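 also: 0% = growth of vehicle-treated wt1 cultures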; details: S. cerevisiae wt1 strain (SPY 50644) growth inhibition, stronger effect = higher value
In short: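 Yeast wt1 strain exposed to compounds; growth inhibition measured relative to vehicle-treated controls.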

[17] = at 5.0 µM (retest, dose inferred, filed as 0.5)
[18] = at 50.0 µM (retest, dose inferred, filed as 5.0)

Measured: growth inhibition

O=S(=O)(c1ccccc1)N1CN2CN(C1)CN(S(=O)(=O)c1ccccc1)C2
inactive: [1]; at 100.0 µM -10% | [2]; at 1.2 µM -16% | [2]; at 3.7 µM -16% | [2]; at 11.0 µM -30% | [2]; at 33.0 µM -24% | [2]; at 100.0 µM -26% | [3]; [17] -11% | [3]; [18] 4% | [3]; at 50.0 µM -5.55% | [4]; at 1.2 µM 1% | [4]; at 3.7 µM -4% | [4]; at 11.0 µM -6% | [4]; at 33.0 µM 13% | [4]; at 100.0 µM -7% | [5]; [17] 44% | [5]; [18] 52% | [5]; at 50.0 µM -16.4% | [6]; at 1.2 µM -13% | [6]; at 3.7 µM -16% | [6]; [17] 25% | [6]; at 11.0 µM -25% | [6]; at 33.0 µM 3% | [6]; [18] 31% | [6]; at 50.0 µM -29.2% | [6]; at 100.0 µM -21% | [7]; at 1.2 µM -9% | [7]; at 3.7 µM 9% | [7]; at 11.0 µM -14% | [7]; at 33.0 µM -5% | [7]; at 100.0 µM 5% | [8]; at 1.2 µM -16% | [8]; at 3.7 µM -18% | [8]; at 11.0 µM -23% | [8]; at 33.0 µM -18% | [8]; at 100.0 µM -21% | [9]; at 1.2 µM -21% | [9]; at 3.7 µM -19% | [9]; at 11.0 µM -23% | [9]; at 33.0 µM -24% | [9]; at 100.0 µM -19% | [10]; [17] 40% | [10]; [18] 30% | [10]; at 50.0 µM -3.75% | [11]; at 1.2 µM -18% | [11]; at 3.7 µM -14% | [11]; at 11.0 µM -19% | [11]; at 33.0 µM -27% | [11]; at 100.0 µM -36%

CCOC(=O)/C(=C/c1cccc(Cl)c1)N(CC)CC
active: [12]; at 100.0 µM 96% | [14]; at 100.0 µM 93% | [15]; [18] 75% | [15]; at 50.0 µM 77.4% | [15]; at 100.0 µM 95% | [1]; [18] 86% | [1]; at 50.0 µM 78.5% | [1]; at 100.0 µM 95% | [2]; at 100.0 µM 93% | [3]; [18] 90% | [3]; at 50.0 µM 83% | [4]; at 100.0 µM 96% | [6]; [18] 90% | [6]; at 50.0 µM 83.5% | [6]; at 100.0 µM 96% | [7]; at 100.0 µM 97% | [8]; at 100.0 µM 91% | [10]; [18] 83% | [10]; at 50.0 µM 78.2% | [11]; at 100.0 µM 95%
inactive: [12]; at 1.2 µM 10% | [12]; at 3.7 µM 13% | [12]; at 11.0 µM 12% | [12]; at 33.0 µM 49% | [13]; at 1.2 µM 37% | [13]; at 3.7 µM 29% | [13]; at 11.0 µM 34% | [13]; at 33.0 µM 45% | [13]; at 100.0 µM 57% | [14]; at 1.2 µM 8% | [14]; at 3.7 µM 9% | [14]; at 11.0 µM 27% | [14]; at 33.0 µM 51% | [15]; at 1.2 µM -1% | [15]; at 3.7 µM 5% | [15]; [17] 17% | [15]; at 11.0 µM 6% | [15]; at 33.0 µM 39% | [1]; at 1.2 µM 6% | [1]; at 3.7 µM 2% | [1]; [17] -22% | [1]; at 11.0 µM 7% | [1]; at 33.0 µM 46% | [2]; at 1.2 µM -12% | [2]; at 3.7 µM 10% | [2]; at 11.0 µM 12% | [2]; at 33.0 µM 46% | [3]; [17] 10% | [4]; at 1.2 µM 8% | [4]; at 3.7 µM -9% | [4]; at 11.0 µM 20% | [4]; at 33.0 µM 45% | [6]; at 1.2 µM 30% | [6]; at 3.7 µM 18% | [6]; [17] 17% | [6]; at 11.0 µM 24% | [6]; at 33.0 µM 55% | [7]; at 1.2 µM 5% | [7]; at 3.7 µM 11% | [7]; at 11.0 µM 13% | [7]; at 33.0 µM 40% | [8]; at 1.2 µM 18% | [8]; at 3.7 µM 13% | [8]; at 11.0 µM 7% | [8]; at 33.0 µM 48% | [10]; [17] -9% | [11]; at 1.2 µM 13% | [11]; at 3.7 µM 14% | [11]; at 11.0 µM 17% | [11]; at 33.0 µM 35%

O=[N+]([O-])c1ccc(C(c2c[nH]c3ccccc23)c2c[nH]c3ccccc23)cc1
inactive: [16]; at 1.2 µM 12% | [13]; at 1.2 µM 10% | [13]; at 3.7 µM 9% | [13]; at 11.0 µM 3% | [13]; at 33.0 µM 2% | [13]; at 100.0 µM -14% | [14]; at 1.2 µM 18% | [1]; at 1.2 µM 22% | [1]; [17] 10% | [2]; at 1.2 µM 25% | [4]; at 1.2 µM 40% | [5]; [17] 14% | [6]; at 1.2 µM 24% | [6]; [17] 45% | [7]; at 1.2 µM 9% | [8]; at 1.2 µM 33% | [9]; at 1.2 µM 33% | [11]; at 1.2 µM 66%
active: [16]; at 3.7 µM 97% | [16]; at 11.0 µM 96% | [16]; at 33.0 µM 92% | [16]; at 100.0 µM 89% | [14]; at 3.7 µM 99% | [14]; at 11.0 µM 97% | [14]; at 33.0 µM 94% | [14]; at 100.0 µM 87% | [15]; at 1.2 µM 84% | [15]; at 3.7 µM 85% | [15]; [17] 79% | [15]; at 11.0 µM 94% | [15]; at 33.0 µM 89% | [15]; [18] 89% | [15]; at 50.0 µM 93.2% | [15]; at 100.0 µM 79% | [1]; at 3.7 µM 99% | [1]; at 11.0 µM 97% | [1]; at 33.0 µM 94% | [1]; [18] 95% | [1]; at 50.0 µM 93.8% | [1]; at 100.0 µM 88% | [2]; at 3.7 µM 98% | [2]; at 11.0 µM 97% | [2]; at 33.0 µM 93% | [2]; at 100.0 µM 84% | [3]; [17] 82% | [3]; [18] 95% | [3]; at 50.0 µM 92.9% | [4]; at 3.7 µM 98% | [4]; at 11.0 µM 96% | [4]; at 33.0 µM 92% | [4]; at 100.0 µM 86% | [5]; [18] 93% | [5]; at 50.0 µM 88.1% | [6]; at 3.7 µM 98% | [6]; at 11.0 µM 96% | [6]; at 33.0 µM 93% | [6]; [18] 96% | [6]; at 50.0 µM 94.3% | [6]; at 100.0 µM 86% | [7]; at 3.7 µM 98% | [7]; at 11.0 µM 97% | [7]; at 33.0 µM 94% | [7]; at 100.0 µM 88% | [8]; at 3.7 µM 98% | [8]; at 11.0 µM 97% | [8]; at 33.0 µM 94% | [8]; at 100.0 µM 90% | [9]; at 3.7 µM 98% | [9]; at 11.0 µM 97% | [9]; at 33.0 µM 95% | [9]; at 100.0 µM 88% | [10]; [17] 93% | [10]; [18] 92% | [10]; at 50.0 µM 93% | [11]; at 3.7 µM 98% | [11]; at 11.0 µM 96% | [11]; at 33.0 µM 92% | [11]; at 100.0 µM 86%
